What follows are sequences tested on VDR:RXRa (NR concentration 270 nM, RXRa partner concentration 90 nM) (assay: PBM binding z-score (relative to random genomic background probes); higher = stronger binding; sequences stand for … in GC…GCGATTGACAGCGTAGAATGAAGG).
Experimental: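 Protein-binding microarray (Agilent 4x180K custom design, double-stranded 60-nt probes: 5' GC cap, 34-nt variable region, 24-nt constant primer region; full probe sequence given). Purified or IVT nuclear receptor:RXRα heterodimers (3:1 NR:RXRα, mostly 270:90 nM) or homodimers were incubated for 1 h in PBS with 2% milk and no ligand, then detected with Alexa488 antibodies. Fluorescence from o1-orientation probes (~5 replicates averaged) was converted to z-scores against 500 random hg19 background probes. Variable regions are seed direct-repeat (DR0–DR5) sites, all their single-nucleotide variants and half-site ablations.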

| Sequence | PBM binding z-score |
| --- | --- |
| TCTAGCAGGCCAAAGGGTCACTCAAGAGGTACGG | 3.12 |
| TAGCCTAGGTCATTGGGCCACTATAGTACGCATC | 2.23 |
| CGTCCAACGTCATAGGAGGTCAGTGAAGACAGAT | 2.06 |
| CCTAGCAGGCCAATCTGGGTCACTCTAGGCTTGA | 0.251 |
| TAGCCTAGGTCAGAACGGGCCAGTATACGCTATA | 0.299 |
| ACTATTAGTTGACTTAGGGCAACCCATACGACGC | 0.512 |
| CCGACTGGGGCCAGGTTACCATAACGCACAGCCA | -0.248 |
| CCTAGCAGGCCAGGGTCACTCTAGCATTTCGCTT | 2.45 |
| ACTCGGAGGACTAAGGTCAGAGCTACGCCAGTGA | 1.65 |
| TCTCGGAGGACACGAACGGTCAGAGCTCGACATC | 0.073 |
| ATCGAAAGGGCGACGAGGTGAGTATACACCGTTT | 1.32 |
| TCTTGTTGATCAACAGGAGGTTAAGAAAGATCGA | 0.368 |
| ACATGTAGGTTAGCTGGGGTCATTCAGACTAGGC | 6.43 |
| CCGGCTAGGTCATGGTCAGCTAATCTACAGTATG | 1.63 |
| CCTTGCGGGTCAAGGTTATAGCACGGGTGGTACG | 2.95 |
| TAGCCTAGGTCATTCAGGGGCCAGTATAGAAAGC | 3.26 |
| AATACAGGGTCACTAGGCCAGAGAAGGTACGAAT | 4.08 |
| ACTAGTTGGTCAGCCGAGGTCACACACAATTCGG | 4.66 |
| CGAACTAGGTCAGAACAGGACAGTGTAGGATGAT | 0.86 |
| GCATATAGGTAATACTAGGTGAAAGTCCGATTGT | 0.212 |

| Sequence | PBM binding z-score |
| --- | --- |
| CGTCCAATGTCAAGGTCAGTGAAAGAGACTCGAA | 2.08 |
| ATATGCAGGTTAAGGGTCATTCAGGTTGGTTCGC | 5.68 |
| CCTACCGGGCCAAGGTCATTGATCAGTCAAAGCA | 3.22 |
| ATCTCAAGGTAAGACTCAGTTCAGTGAAGAACGC | 1.27 |
| CAAACTAGGTCAAGGACAAAGTCGGTTTGTGCCA | 1.79 |
| CAGCCTAGGTCTGGGCCAGTATAGGAGGAACGTT | -0.828 |
| CAAACTAGGTCGCGAAAGGTCAAAGTCGAATGAC | 5.94 |
| ATCTCTAGGAAAAGATAGTTCAGTGAATGCAAAT | 0.581 |
| ATCGAAAAGTCGAGGTGAGTATAGAGAAAGGGAA | -0.237 |
| CCTACTAGGCCAAGGTCATTGATCAGTCAAAGCA | 3.48 |
| CAAACTAGGTCAAAGGTCTAAGTCGAGCCAACCA | 2.98 |
| CGAATGAGGGCATGAGTTGATAGCAAATGCCGAT | 1.48 |
| CGTCCAAGGTCAATGCTAGGTCAATGAAAGCATT | 5.33 |
| ACTAGCCGGCCAAGGGTCACTCAAGATTAGTCCG | 2.59 |
| GCTCGGAGGACAAGGACAGAGCTTTGTCCGTAGA | -0.798 |
| TCTTGTAGATAAATAGAGGTTAAGAAAGTGCGCT | 1.87 |
| TCATATAGGTGAAGGTGAAAGTCGAACGATATGA | 0.278 |
| CGTCAAAGTTCGAGGTAACGTAACAGAAAGCAGC | 1.32 |
| CATACTGGGCCAAGGTCATTGATCAGTCAAAGCA | 3.48 |
| TCGAGTAGGTTAGGGGCATTCTGAATGGCGTCGA | 0.242 |

Reference: the supplement of paper PMC6555819
